Assay results: PubChem BioAssay (NCI)
Compounds without any hit were thinned out: in the full panel of roughly 79,000, 15% have a hit. A number with no mark means an inactive call. Active and inactive are the calls of the source. Rule as the data show it: active = growth inhibition above about 70%; inactive = the rest.

Legend:
[1] = NCI Yeast Anticancer Drug Screen. Data for the rad52 strain (AID 147);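 also: 0% = growth of vehicle-treated control cultures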; conditions: S. cerevisiae rad52 mutant growth inhibition, active compounds read high
Procedure, shortened: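 Vehicle-treated cultures served as the reference for growth inhibition of compound-exposed yeast bearing a DNA repair mutation.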

[2] = NCI Yeast Anticancer Drug Screen. Data for the wt1 strain (AID 149);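 also: 0% = growth of vehicle-treated wt1 cultures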; conditions: S. cerevisiae wt1 strain (SPY 50644) growth inhibition, active compounds read high
Procedure, shortened: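 wt1 strain grown with compound or vehicle; inhibition taken from the growth difference.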

[3] = NCI Yeast Anticancer Drug Screen. Data for the rad50EPP+ strain (AID 151);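 also: 0% = growth of vehicle-treated control cultures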; conditions: S. cerevisiae rad50 mutant strain, active compounds read high
Procedure, shortened: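 In this screen, rad50EPP+ yeast were exposed to compounds. Growth inhibition was scored against vehicle-treated controls.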

[4] = NCI Yeast Anticancer Drug Screen. Data for the mgt1 strain (AID 153); conditions: S. cerevisiae mgt1 mutant growth inhibition, active compounds read high
Procedure, shortened: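 mgt1 strain exposed; growth vs vehicle control recorded as inhibition.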

[5] = NCI Yeast Anticancer Drug Screen. Data for the rad50 strain (AID 155);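 also: 0% = growth of vehicle-only cultures of the same strain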; conditions: S. cerevisiae rad50 strain growth inhibition, active compounds read high
Procedure, shortened: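 DNA repair mutant yeast, compound exposure, growth read-out; inhibition is taken relative to vehicle.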

[6] = NCI Yeast Anticancer Drug Screen. Data for the mec2-1 strain (AID 157); conditions: S. cerevisiae mec2-1 strain, active compounds read high
Procedure, shortened: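 Vehicle-treated cultures served as reference for growth inhibition of compound-exposed mec2-1 yeast.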

[7] = NCI Yeast Anticancer Drug Screen. Data for the rad14 strain (AID 159);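 also: 0% = growth of vehicle-treated control cultures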; conditions: S. cerevisiae rad14 strain growth inhibition, active compounds read high
Procedure, shortened: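 DNA repair-defective yeast, compound-exposed; % growth inhibition derived by comparison with vehicle-treated controls.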

[8] = NCI Yeast Anticancer Drug Screen. Data for the sgs1 mgt1 strain (AID 161);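 also: 0% = growth of cultures given vehicle only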; conditions: S. cerevisiae sgs1 mgt1 strain, active compounds read high
Procedure, shortened: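 Mutant yeast exposed to compound; growth scored against vehicle-only wells.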

[9] = NCI Yeast Anticancer Drug Screen. Data for the CLN2oe strain (AID 163);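 also: 0% = growth of vehicle-only control cultures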; conditions: S. cerevisiae CLN2oe strain, active compounds read high
Procedure, shortened: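 Inhibition relative to vehicle-treated yeast is reported. Cells: strain with genetic alteration in cell-cycle control, grown with compound.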

[10] = NCI Yeast Anticancer Drug Screen. Data for the cln2 rad14 strain (AID 165);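 also: 0% = growth equal to vehicle treated cultures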; conditions: S. cerevisiae cln2 rad14 strain, active compounds read high
Procedure, shortened: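 Each compound was tested on cln2 rad14 yeast. Inhibition of growth was calculated against vehicle-exposed controls.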

[11] = NCI Yeast Anticancer Drug Screen. Data for the bub3 strain (AID 167); conditions: S. cerevisiae bub3 mutant strain, active compounds read high
Procedure, shortened: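 In this screen, a yeast mutant lacking normal mitotic checkpoint function is challenged with compound. Relative growth versus vehicle gives the inhibition value.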

[12] = NCI Yeast Anticancer Drug Screen. Data for the wt2 strain (AID 169);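 also: 0% = growth of vehicle-treated yeast cultures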; conditions: S. cerevisiae wt2 strain growth inhibition, active compounds read high
Procedure, shortened: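 Inhibition of yeast growth was determined after compound treatment, normalised to controls receiving only vehicle.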

[13] = NCI Yeast Anticancer Drug Screen. Data for the mlh1 strain (AID 171);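 also: 0% = growth of vehicle-treated control cultures of the same strain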; conditions: S. cerevisiae mlh1 strain growth inhibition, active compounds read high
Procedure, shortened: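 Vehicle-normalised growth inhibition of a repair- or checkpoint-altered yeast strain following compound treatment.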

[14] = NCI Yeast Anticancer Drug Screen. Data for the sgs1 strain (AID 173);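 also: 0% = growth of vehicle-only control cultures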; conditions: S. cerevisiae sgs1 mutant, active compounds read high
Procedure, shortened: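 Screen format: yeast with repair or checkpoint alterations, compound exposure, growth read relative to vehicle.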

[15] = NCI Yeast Anticancer Drug Screen. Data for the mlh1 rad18 strain (AID 175); conditions: S. cerevisiae mlh1 rad18 strain growth inhibition, active compounds read high
Procedure, shortened: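 Vehicle-treated cultures served as the reference for growth inhibition in a yeast strain carrying DNA damage repair alterations exposed to each compound.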

[16] = NCI Yeast Anticancer Drug Screen. Data for the rad18 strain (AID 177); conditions: S. cerevisiae rad18 mutant growth inhibition, active compounds read high
Procedure, shortened: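 Test articles were incubated with altered yeast defective in DNA damage repair. Results are given as inhibition of growth versus vehicle.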

[17] = at 5.0 µM (retest, dose inferred, filed as 0.5)
[18] = at 50.0 µM (retest, dose inferred, filed as 5.0)

COC(=O)c1ccccc1N=NNc1cccc(SC)c1
growth inhibition ([1]; at 1.2 µM): 11% | growth inhibition ([1]; at 3.7 µM): 13% | growth inhibition ([1]; at 11.0 µM): 23% | growth inhibition ([1]; at 33.0 µM): 89% (active) | growth inhibition ([1]; at 100.0 µM): 88% (active) | growth inhibition ([2]; at 1.2 µM): -14% | growth inhibition ([2]; at 3.7 µM): -31% | growth inhibition ([2]; at 11.0 µM): -27% | growth inhibition ([2]; at 33.0 µM): 90% (active) | growth inhibition ([2]; at 100.0 µM): 88% (active) | growth inhibition ([3]; at 1.2 µM): 9% | growth inhibition ([3]; at 3.7 µM): 21% | growth inhibition ([3]; at 11.0 µM): 39% | growth inhibition ([3]; at 33.0 µM): 47% | growth inhibition ([3]; at 100.0 µM): 36% | growth inhibition ([4]; at 1.2 µM): -16% | growth inhibition ([4]; at 3.7 µM): -18% | growth inhibition ([4]; at 11.0 µM): -3% | growth inhibition ([4]; at 33.0 µM): 92% (active) | growth inhibition ([4]; at 100.0 µM): 88% (active) | growth inhibition ([5]; at 1.2 µM): 12% | growth inhibition ([5]; at 3.7 µM): 16% | growth inhibition [5, 17]: 30% | growth inhibition ([5]; at 11.0 µM): 28% | growth inhibition ([5]; at 33.0 µM): 93% (active) | growth inhibition [5, 18]: 41% | growth inhibition ([5]; at 50.0 µM): 86.8% (active) | growth inhibition ([5]; at 100.0 µM): 87% (active) | growth inhibition ([6]; at 1.2 µM): 1% | growth inhibition ([6]; at 3.7 µM): 9% | growth inhibition [6, 17]: 40% | growth inhibition ([6]; at 11.0 µM): 19% | growth inhibition ([6]; at 33.0 µM): 93% (active) | growth inhibition [6, 18]: 39% | growth inhibition ([6]; at 50.0 µM): 85.7% (active) | growth inhibition ([6]; at 100.0 µM): 89% (active) | growth inhibition ([7]; at 1.2 µM): -11% | growth inhibition ([7]; at 3.7 µM): -21% | growth inhibition ([7]; at 11.0 µM): -6% | growth inhibition ([7]; at 33.0 µM): 93% (active) | growth inhibition ([7]; at 100.0 µM): 87% (active) | growth inhibition [8, 17]: 1% | growth inhibition [8, 18]: 94% (active) | growth inhibition ([8]; at 50.0 µM): 88.8% (active) | growth inhibition ([9]; at 1.2 µM): -17% | growth inhibition ([9]; at 3.7 µM): 12% | growth inhibition ([9]; at 11.0 µM): -9% | growth inhibition ([9]; at 33.0 µM): 93% (active) | growth inhibition ([9]; at 100.0 µM): 85% (active) | growth inhibition [10, 17]: 42% | growth inhibition [10, 18]: 87% (active) | growth inhibition ([10]; at 50.0 µM): 86% (active) | growth inhibition ([11]; at 1.2 µM): 12% | growth inhibition ([11]; at 3.7 µM): 6% | growth inhibition [11, 17]: 3% | growth inhibition ([11]; at 11.0 µM): 25% | growth inhibition ([11]; at 33.0 µM): 94% (active) | growth inhibition [11, 18]: 87% (active) | growth inhibition ([11]; at 50.0 µM): 85.9% (active) | growth inhibition ([11]; at 100.0 µM): 89% (active) | growth inhibition ([12]; at 1.2 µM): -11% | growth inhibition ([12]; at 3.7 µM): -18% | growth inhibition ([12]; at 11.0 µM): 8% | growth inhibition ([12]; at 33.0 µM): 93% (active) | growth inhibition ([12]; at 100.0 µM): 89% (active) | growth inhibition ([13]; at 1.2 µM): 2% | growth inhibition ([13]; at 3.7 µM): 4% | growth inhibition ([13]; at 11.0 µM): 17% | growth inhibition ([13]; at 33.0 µM): 94% (active) | growth inhibition ([13]; at 100.0 µM): 88% (active) | growth inhibition ([14]; at 1.2 µM): -6% | growth inhibition ([14]; at 3.7 µM): -13% | growth inhibition ([14]; at 11.0 µM): 16% | growth inhibition ([14]; at 33.0 µM): 93% (active) | growth inhibition ([14]; at 100.0 µM): 84% (active) | growth inhibition [15, 17]: 21% | growth inhibition [15, 18]: 36% | growth inhibition ([15]; at 50.0 µM): 85.2% (active) | growth inhibition ([16]; at 1.2 µM): -10% | growth inhibition ([16]; at 3.7 µM): -13% | growth inhibition ([16]; at 11.0 µM): 11% | growth inhibition ([16]; at 33.0 µM): 94% (active) | growth inhibition ([16]; at 100.0 µM): 89% (active)

NC(=S)N1N=C2c3ccccc3CC[C@@H]2[C@@H]1c1ccccc1
growth inhibition ([1]; at 1.2 µM): -34% | growth inhibition ([1]; at 3.7 µM): -17% | growth inhibition ([1]; at 11.0 µM): -8% | growth inhibition ([1]; at 33.0 µM): 7% | growth inhibition ([1]; at 100.0 µM): 77% (active) | growth inhibition ([2]; at 1.2 µM): 11% | growth inhibition ([2]; at 3.7 µM): 2% | growth inhibition ([2]; at 11.0 µM): 2% | growth inhibition ([2]; at 33.0 µM): 9% | growth inhibition ([2]; at 100.0 µM): 67% | growth inhibition ([3]; at 1.2 µM): -31% | growth inhibition ([3]; at 3.7 µM): -36% | growth inhibition ([3]; at 11.0 µM): -49% | growth inhibition ([3]; at 33.0 µM): -40% | growth inhibition ([3]; at 100.0 µM): -23% | growth inhibition ([4]; at 1.2 µM): -17% | growth inhibition ([4]; at 3.7 µM): -29% | growth inhibition ([4]; at 11.0 µM): -19% | growth inhibition ([4]; at 33.0 µM): 15% | growth inhibition ([4]; at 100.0 µM): 88% (active) | growth inhibition ([5]; at 1.2 µM): -13% | growth inhibition ([5]; at 3.7 µM): -2% | growth inhibition [5, 17]: 35% | growth inhibition ([5]; at 11.0 µM): -1% | growth inhibition ([5]; at 33.0 µM): 15% | growth inhibition [5, 18]: 79% (active) | growth inhibition ([5]; at 50.0 µM): 75.6% (active) | growth inhibition ([5]; at 100.0 µM): 86% (active) | growth inhibition ([6]; at 1.2 µM): -10% | growth inhibition ([6]; at 3.7 µM): -13% | growth inhibition [6, 17]: -16% | growth inhibition ([6]; at 11.0 µM): -3% | growth inhibition ([6]; at 33.0 µM): 13% | growth inhibition [6, 18]: 77% (active) | growth inhibition ([6]; at 50.0 µM): 64.4% | growth inhibition ([6]; at 100.0 µM): 73% (active) | growth inhibition ([7]; at 1.2 µM): -36% | growth inhibition ([7]; at 3.7 µM): -33% | growth inhibition ([7]; at 11.0 µM): -25% | growth inhibition ([7]; at 33.0 µM): 2% | growth inhibition ([7]; at 100.0 µM): 84% (active) | growth inhibition [8, 17]: 8% | growth inhibition [8, 18]: 82% (active) | growth inhibition ([8]; at 50.0 µM): 83% (active) | growth inhibition ([9]; at 1.2 µM): -28% | growth inhibition ([9]; at 3.7 µM): -27% | growth inhibition ([9]; at 11.0 µM): -25% | growth inhibition ([9]; at 33.0 µM): -10% | growth inhibition ([9]; at 100.0 µM): 73% (active) | growth inhibition [10, 17]: -4% | growth inhibition [10, 18]: 55% | growth inhibition ([10]; at 50.0 µM): 67.2% | growth inhibition ([11]; at 1.2 µM): -4% | growth inhibition ([11]; at 3.7 µM): 11% | growth inhibition [11, 17]: 27% | growth inhibition ([11]; at 11.0 µM): -4% | growth inhibition ([11]; at 33.0 µM): 34% | growth inhibition [11, 18]: 86% (active) | growth inhibition ([11]; at 50.0 µM): 77.1% (active) | growth inhibition ([11]; at 100.0 µM): 90% (active) | growth inhibition ([12]; at 1.2 µM): -17% | growth inhibition ([12]; at 3.7 µM): -5% | growth inhibition ([12]; at 11.0 µM): -2% | growth inhibition ([12]; at 33.0 µM): 25% | growth inhibition ([12]; at 100.0 µM): 86% (active) | growth inhibition ([13]; at 1.2 µM): -31% | growth inhibition ([13]; at 3.7 µM): -25% | growth inhibition ([13]; at 11.0 µM): -8% | growth inhibition ([13]; at 33.0 µM): 23% | growth inhibition ([13]; at 100.0 µM): 88% (active) | growth inhibition ([14]; at 1.2 µM): 6% | growth inhibition ([14]; at 3.7 µM): 13% | growth inhibition ([14]; at 11.0 µM): 27% | growth inhibition ([14]; at 33.0 µM): 68% | growth inhibition ([14]; at 100.0 µM): 89% (active) | growth inhibition [15, 17]: -15% | growth inhibition [15, 18]: 81% (active) | growth inhibition ([15]; at 50.0 µM): 74.5% (active) | growth inhibition ([16]; at 1.2 µM): -25% | growth inhibition ([16]; at 3.7 µM): -21% | growth inhibition ([16]; at 11.0 µM): -11% | growth inhibition ([16]; at 33.0 µM): 14% | growth inhibition ([16]; at 100.0 µM): 66%
